Test results reported in PubChem BioAssay.
For some assays here: Measured potencies and affinities stand elsewhere. Activity calls are given as the source filed them. Unless noted, how the calls were made is not given here.

Key:
[1] = antimalarial activity against Dd2 strain (AID 2302;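 active means growth inhibition above 50% at the single 2 µM test dose, taken to imply half-maximal potency below 2 µM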;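 further: 0% = DMSO untreated growth and 100% = chloroquine plus artemisinin killed control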); conditions: P. falciparum Dd2 in RBCs, LDH growth readout, 72 h; at 2 µM; hits give high values
[2] = HepG2 cytotoxicity, primary screen, cytotoxicity control for P. falciparum antimalarial project, cell-based, ATP luminescence (AID 2303;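 active means inhibition above 50%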;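 further: 0% = DMSO wells and 100% = digitonin-killed cells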); conditions: HepG2 viability, 24-48 h, at 10 µM, hits give high values
[3] = molecular target: L-lactate dehydrogenase (Plasmodium falciparum (isolate CDC / Honduras)) (UniProt Q27743); experiment: PfLDH activity inhibition – cell lysate, 3D7 strain, counter-screen for P. falciparum growth inhibition project (AID 2304);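 further: 0% = vehicle and 100% = reference inhibitor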; conditions: P. falciparum 3D7 crude extract, LDH APAD/NBT absorbance; at 2 µM; hits give high values
Chain of L-lactate dehydrogenase (Plasmodium falciparum (isolate CDC / Honduras)) (Q27743 whole entry, looked up): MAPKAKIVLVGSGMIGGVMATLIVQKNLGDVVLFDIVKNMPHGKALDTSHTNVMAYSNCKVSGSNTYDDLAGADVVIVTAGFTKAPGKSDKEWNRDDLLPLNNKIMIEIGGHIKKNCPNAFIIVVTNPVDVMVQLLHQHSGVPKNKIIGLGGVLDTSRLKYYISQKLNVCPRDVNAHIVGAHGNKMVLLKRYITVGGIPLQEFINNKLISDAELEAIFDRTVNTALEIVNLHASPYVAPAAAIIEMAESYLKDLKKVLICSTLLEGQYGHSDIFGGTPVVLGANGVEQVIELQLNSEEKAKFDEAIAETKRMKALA

[4] = inhibition of 3D7 malaria parasite growth – strain 3D7 (AID 2306);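 further: 0% = DMSO wells and 100% = chloroquine plus artemisinin control wells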; conditions: P. falciparum 3D7 erythrocytic growth, LDH absorbance, 72 h; at 2 µM; hits give high values
[5] = molecular target: Calcium-dependent protein kinase 1 (Plasmodium falciparum (isolate 3D7)) (UniProt P62344); experiment: PfCDPK1 kinase inhibitors, biochemical, TCAMS library (AID 1159585; cut-off not given, nearly all actives have IC50 up to about 0.98 µM;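 further: inhibitors leave more ATP so luminescence rises with inhibition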); conditions: recombinant PfCDPK1, Kinase-Glo ATP depletion luminescence
Chain of Calcium-dependent protein kinase 1 (Plasmodium falciparum (isolate 3D7)) (P62344 whole entry, looked up): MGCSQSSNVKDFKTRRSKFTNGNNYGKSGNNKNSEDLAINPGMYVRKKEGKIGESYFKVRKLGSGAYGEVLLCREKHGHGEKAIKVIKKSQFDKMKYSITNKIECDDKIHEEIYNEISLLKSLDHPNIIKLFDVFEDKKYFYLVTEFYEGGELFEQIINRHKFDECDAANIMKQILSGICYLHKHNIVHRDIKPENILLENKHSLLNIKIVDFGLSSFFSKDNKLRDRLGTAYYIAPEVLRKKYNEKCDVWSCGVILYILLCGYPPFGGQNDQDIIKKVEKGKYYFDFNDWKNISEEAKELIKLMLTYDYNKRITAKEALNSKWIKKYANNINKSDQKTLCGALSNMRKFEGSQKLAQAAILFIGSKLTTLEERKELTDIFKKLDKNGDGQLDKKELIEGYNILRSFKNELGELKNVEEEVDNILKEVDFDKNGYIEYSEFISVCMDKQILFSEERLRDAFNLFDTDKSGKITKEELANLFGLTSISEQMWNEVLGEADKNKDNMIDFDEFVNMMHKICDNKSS

[6] = molecular target: Plasmodium falciparum protein kinase 6 (PK6, PF3D7_1337100) (UniProt Q8IDW1); experiment: PfPK6 kinase inhibitors, biochemical, TCAMS library (AID 1159586); conditions: recombinant PfPK6, Kinase-Glo ATP depletion luminescence
Chain of Plasmodium falciparum protein kinase 6 (PK6, PF3D7_1337100) (Q8IDW1 1-305): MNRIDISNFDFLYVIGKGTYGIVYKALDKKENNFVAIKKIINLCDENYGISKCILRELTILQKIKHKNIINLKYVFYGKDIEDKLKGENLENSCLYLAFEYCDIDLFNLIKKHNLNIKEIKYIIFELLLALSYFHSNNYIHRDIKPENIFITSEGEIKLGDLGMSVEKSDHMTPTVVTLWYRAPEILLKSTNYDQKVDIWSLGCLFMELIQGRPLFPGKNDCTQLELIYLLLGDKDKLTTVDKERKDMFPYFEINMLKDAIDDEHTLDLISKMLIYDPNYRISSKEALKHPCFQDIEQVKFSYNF

[7] = molecular target: Protein kinase 7 (PK7), Plasmodium falciparum 3D7 (PF3D7_0213400) (UniProt Q7YTF7); experiment: inhibition of Plasmodium PK7 catalytic activity – biochemical, TCAMS antimalarial set, Kinase-Glo luminescence (AID 1159587); conditions: recombinant PfPK7, Kinase-Glo ATP depletion luminescence
Chain of Protein kinase 7 (PK7), Plasmodium falciparum 3D7 (PF3D7_0213400) (Q7YTF7 1-343): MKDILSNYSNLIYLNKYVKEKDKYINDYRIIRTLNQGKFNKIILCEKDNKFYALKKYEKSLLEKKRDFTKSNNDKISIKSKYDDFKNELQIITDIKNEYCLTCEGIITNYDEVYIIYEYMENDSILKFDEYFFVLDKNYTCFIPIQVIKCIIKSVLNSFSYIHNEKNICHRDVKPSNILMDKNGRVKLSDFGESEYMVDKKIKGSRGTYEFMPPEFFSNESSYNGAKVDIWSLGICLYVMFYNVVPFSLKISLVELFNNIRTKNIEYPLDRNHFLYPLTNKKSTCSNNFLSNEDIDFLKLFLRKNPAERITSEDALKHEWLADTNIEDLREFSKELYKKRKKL

[8] = molecular target: Calcium-dependent protein kinase 4 (Plasmodium falciparum (isolate 3D7)) (UniProt Q8IBS5); experiment: PfCDPK4 kinase inhibitors, biochemical, TCAMS library (AID 1159588; cut-off not given, nearly all actives have IC50 up to about 0.91 µM); conditions: recombinant PfCDPK4, Kinase-Glo ATP depletion luminescence
Chain of Calcium-dependent protein kinase 4 (Plasmodium falciparum (isolate 3D7)) (Q8IBS5 whole entry, looked up): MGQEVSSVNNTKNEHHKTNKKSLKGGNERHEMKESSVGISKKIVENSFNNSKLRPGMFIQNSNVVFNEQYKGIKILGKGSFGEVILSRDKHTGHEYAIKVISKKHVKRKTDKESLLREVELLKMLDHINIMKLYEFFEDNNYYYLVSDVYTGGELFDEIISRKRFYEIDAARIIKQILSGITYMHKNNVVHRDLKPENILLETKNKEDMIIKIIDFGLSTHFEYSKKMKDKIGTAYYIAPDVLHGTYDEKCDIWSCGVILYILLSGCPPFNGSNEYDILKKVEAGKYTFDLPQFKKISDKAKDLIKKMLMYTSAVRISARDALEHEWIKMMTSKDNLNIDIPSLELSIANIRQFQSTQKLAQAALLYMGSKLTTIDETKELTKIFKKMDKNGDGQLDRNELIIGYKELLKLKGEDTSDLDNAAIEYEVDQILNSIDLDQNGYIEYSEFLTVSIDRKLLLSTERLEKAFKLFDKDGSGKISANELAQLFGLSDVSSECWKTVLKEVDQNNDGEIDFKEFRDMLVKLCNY

c1ccc(Oc2ccc(Nc3ccnc4cc(-c5ccc(CN6CCCCC6)o5)ccc34)cc2)nc1
inactive: inhibition [2] 18% | inhibition [3] -4% | outcome [5] | outcome [6] | outcome [7] | outcome [8]
active: growth inhibition [1] 100% | growth inhibition [4] 101%

Fc1ccc(C(OCC2CCCN(Cc3cccc4cccnc34)C2)c2ccc(F)cc2)cc1 (stereo not given)
active: growth inhibition [1] 97% | growth inhibition [4] 98%
inactive: inhibition [2] 21% | inhibition [3] 3% | outcome [5] | outcome [6] | outcome [7] | outcome [8]

CN(C)c1ccc(C=Cc2nc(=O)c3ccccc3o2)cc1
active: growth inhibition [1] 97% | growth inhibition [4] 96%
inactive: inhibition [2] 6% | inhibition [3] 0% | outcome [5] | outcome [6] | outcome [7] | outcome [8]

CCN(CC)C(=NCCCCCCN=C(/N=C(\N)Nc1ccc(Cl)c(Cl)c1)N(CC)CC)/N=C(\N)Nc1ccc(Cl)c(Cl)c1
active: growth inhibition [1] 90% | growth inhibition [4] 94%
inactive: inhibition [2] 1% | inhibition [3] -3% | outcome [5] | outcome [6] | outcome [7] | outcome [8]

O=C(Nc1ccc(C(=O)N2CCN(CCN3CCN(c4cccc(C(F)(F)F)c4)CC3)CC2)cc1)c1cc(Cl)cc(Cl)c1
active: growth inhibition [4] 100%
inactive: growth inhibition [1] 19% | inhibition [2] 23% | inhibition [3] 3% | outcome [5] | outcome [6] | outcome [7] | outcome [8]

CC(C)(C)c1ccc(N2C(N)=NC(N)=NC2(C)C)cc1Cl
active: inhibition [2] 51% | growth inhibition [4] 94%
inactive: growth inhibition [1] 3% | inhibition [3] -5% | outcome [5] | outcome [6] | outcome [7] | outcome [8]

CCCCN1Cc2c(n(CC(=O)Nc3ccccc3)c3cc(-c4ccccc4)nn3c2=O)C1=O
inactive: inhibition [2] 1% | inhibition [3] -1% | outcome [5] | outcome [6] | outcome [7] | outcome [8]
active: growth inhibition [1] 60% | growth inhibition [4] 92%

COc1ccc(Cn2c(Nc3cccc(C(F)(F)F)c3)nc3cc(C(=O)NCCN4CCCC4)cnc32)cc1Cl
active: growth inhibition [4] 97%
inactive: growth inhibition [1] 31% | inhibition [2] 10% | inhibition [3] 0% | outcome [5] | outcome [6] | outcome [7] | outcome [8]

CC(=O)Nc1nc(C(=O)Nc2cccc(-c3ccc4c(cnn4CC4CC4)c3)c2)cs1
active: growth inhibition [1] 67% | growth inhibition [4] 95%
inactive: inhibition [2] 16% | inhibition [3] 2% | outcome [5] | outcome [6] | outcome [7] | outcome [8]

OC(CNc1ccnc(Nc2cccc(Cl)c2)n1)c1cccc(F)c1 (stereo not given)
active: growth inhibition [4] 90%
inactive: growth inhibition [1] 29% | inhibition [2] 16% | inhibition [3] 3% | outcome [5] | outcome [6] | outcome [7] | outcome [8]

CC(=O)Nc1cccc(C(=O)Nc2cccc(-c3ccc(-c4nc5ccc(F)cc5[nH]4)cc3)c2)c1
inactive: growth inhibition [1] 9% | inhibition [3] 5% | outcome [5] | outcome [6] | outcome [7] | outcome [8]
active: inhibition [2] 60% | growth inhibition [4] 95%

O=C(N[C@@H](CC1CCCCC1)C(=O)NCCN1CCCCC1)c1ccc(O)c(-c2ccc(Cl)c(Cl)c2)c1
inactive: inhibition [2] 14% | inhibition [3] -6% | outcome [5] | outcome [6] | outcome [7] | outcome [8]
active: growth inhibition [1] 99% | growth inhibition [4] 97%

CC1CN(c2ccc(C(=O)NCC3CC3)cc2NC(=O)OCc2ccccc2)CC(C)O1 (stereo not given)
active: growth inhibition [1] 76% | growth inhibition [4] 91%
inactive: inhibition [2] -5% | inhibition [3] -2% | outcome [5] | outcome [6] | outcome [7] | outcome [8]

Cc1cc(Cl)c(S(=O)(=O)NC(C)(C)C)cc1OCC(=O)NC1CCCCC1
inactive: inhibition [2] 10% | inhibition [3] -5% | outcome [5] | outcome [6] | outcome [7] | outcome [8]
active: growth inhibition [1] 53% | growth inhibition [4] 93%

CS(=O)(=O)N1CC2(CCN(CCC(NC(=O)/C=C/c3ccccc3)c3ccc(Cl)c(Cl)c3)CC2)c2ccccc21 (stereo not given)
active: growth inhibition [1] 55% | growth inhibition [4] 97%
inactive: inhibition [2] 18% | inhibition [3] 2% | outcome [5] | outcome [6] | outcome [7] | outcome [8]

COc1ccc(NC(=O)Nc2nc3ccccc3s2)cc1N1CCN(C)CC1
inactive: growth inhibition [1] 22% | inhibition [2] 6% | inhibition [3] -1% | outcome [5] | outcome [6] | outcome [7] | outcome [8]
active: growth inhibition [4] 95%

CCCN(CC1CC1)c1nc(C)nc2c(-c3ccccc3)cc(C)cc12
inactive: inhibition [3] 1% | outcome [5] | outcome [6] | outcome [7] | outcome [8]
active: growth inhibition [1] 78% | inhibition [2] 72% | growth inhibition [4] 96%

O=C(N[C@@H](CC1CCCCC1)C(=O)NCCN1CCOCC1)c1ccc(O)c(-c2ccc(Cl)c(Cl)c2)c1
active: growth inhibition [1] 99% | growth inhibition [4] 97%
inactive: inhibition [2] -3% | inhibition [3] 3% | outcome [5] | outcome [6] | outcome [7] | outcome [8]

COc1cc2nc(N(C)Cc3cccc(I)c3)nc(N)c2cc1OC
active: growth inhibition [1] 88% | growth inhibition [4] 101%
inactive: inhibition [2] 7% | inhibition [3] 1% | outcome [5] | outcome [6] | outcome [7] | outcome [8]

Cc1ccc([N+](=O)[O-])cc1NC(=O)N(CC(O)c1ccccc1)C1CCCCC1 (stereo not given)
inactive: inhibition [2] 11% | inhibition [3] 6% | outcome [5] | outcome [6] | outcome [7] | outcome [8]
active: growth inhibition [1] 98% | growth inhibition [4] 100%

O=C(Nc1nc2cc(S(=O)(=O)NCCc3cccc(F)c3)ccc2n1CCCn1ccnc1)c1ccc(Cl)cc1
active: growth inhibition [4] 90%
inactive: growth inhibition [1] 8% | inhibition [2] -24% | inhibition [3] 0% | outcome [5] | outcome [6] | outcome [7] | outcome [8]

CC(=O)Nc1nc(N)c2c(ccc3c2ccn3CC(C)C)n1
inactive: inhibition [3] -3% | outcome [5] | outcome [6] | outcome [7] | outcome [8]
active: growth inhibition [1] 78% | inhibition [2] 66% | growth inhibition [4] 94%

O=C(Nc1ccc(-c2cccc(-c3nc4ccc(F)cc4[nH]3)c2)cc1)Nc1ccc(F)c(F)c1F
inactive: inhibition [3] 3% | outcome [5] | outcome [6] | outcome [7] | outcome [8]
active: growth inhibition [1] 98% | inhibition [2] 70% | growth inhibition [4] 100%

CC(C)NCc1cccc(-c2ccc(NC(=O)c3ccc(C#N)cc3)cc2)c1
inactive: growth inhibition [1] 8% | inhibition [2] 15% | inhibition [3] 3% | outcome [5] | outcome [6] | outcome [7] | outcome [8]
active: growth inhibition [4] 99%

CCn1ccc2c(N3CCCS3(=O)=O)cc(C(=O)N[C@@H](Cc3ccccc3)[C@H](O)CNC(C)(C)CCCC(C)C)cc21
active: growth inhibition [1] 98% | growth inhibition [4] 97%
inactive: inhibition [2] 8% | inhibition [3] 0% | outcome [5] | outcome [6] | outcome [7] | outcome [8]

Cc1cc(-c2c[nH]c3ncc(-c4cccc5ncccc45)cc23)ccc1C(=O)O
inactive: inhibition [2] 31% | inhibition [3] -7% | outcome [5] | outcome [6] | outcome [7] | outcome [8]
active: growth inhibition [1] 77% | growth inhibition [4] 99%

O=C(NCC1CCC(CNCCc2ccccc2)CC1)Nc1ccc(Cl)c(Cl)c1 (stereo not given)
inactive: growth inhibition [1] -3% | inhibition [2] 24% | inhibition [3] -1% | outcome [5] | outcome [6] | outcome [7] | outcome [8]
active: growth inhibition [4] 96%

CCCNC(=O)c1cncc(-c2cccc(CNC3Cc4ccccc4C3)c2)c1
inactive: growth inhibition [1] 2% | inhibition [2] -2% | inhibition [3] -3% | outcome [5] | outcome [6] | outcome [7] | outcome [8]
active: growth inhibition [4] 100%

COc1cc2nc(-c3ccccc3)nc(N3CCN(CC(=O)N4CCCC4)CC3)c2cc1OC
active: growth inhibition [1] 70% | growth inhibition [4] 84%
inactive: inhibition [2] 7% | inhibition [3] -1% | outcome [5] | outcome [6] | outcome [7] | outcome [8]

CCCCCCNC[C@@H](O)[C@H](Cc1ccccc1)NC(=O)c1cc(NCC)cc(N2CCCCS2(=O)=O)c1
inactive: inhibition [2] 5% | inhibition [3] -5% | outcome [5] | outcome [6] | outcome [7] | outcome [8]
active: growth inhibition [1] 98% | growth inhibition [4] 100%

CC(C)[C@H](NC(=O)c1c(F)cccc1F)C(=O)Nc1ccc(Cc2nc3ccccc3s2)cc1
inactive: inhibition [2] 3% | inhibition [3] 0% | outcome [5] | outcome [6] | outcome [7] | outcome [8]
active: growth inhibition [1] 72% | growth inhibition [4] 82%

Oc1ccc(-c2ccccc2)cc1CN1CCCCCC1
inactive: inhibition [2] 6% | inhibition [3] 2% | outcome [5] | outcome [6] | outcome [7] | outcome [8]
active: growth inhibition [1] 85% | growth inhibition [4] 95%

CCN(CC)CCN(Cc1ccc(-c2ccc(C(F)(F)F)cc2)cc1)C(=O)Cn1c(CCc2cc(F)ccc2F)nc(=O)c2ccccc21
inactive: inhibition [2] 42% | inhibition [3] 4% | outcome [5] | outcome [6] | outcome [7] | outcome [8]
active: growth inhibition [1] 52% | growth inhibition [4] 98%

Clc1ccc(OCCC2CCN(CCCCCCCN3CCC(CCOc4ccc(Cl)c(Cl)c4)CC3)CC2)cc1Cl
inactive: inhibition [3] -5% | outcome [5] | outcome [6] | outcome [7] | outcome [8]
active: growth inhibition [1] 82% | inhibition [2] 100% | growth inhibition [4] 99%

COc1ccc([C@@]23Oc4cc(OC)cc(OC)c4[C@]2(O)C2(CC3c3ccccc3)SCCCS2)cc1 (stereo not given in full)
inactive: inhibition [2] 39% | inhibition [3] -10% | outcome [5] | outcome [6] | outcome [7] | outcome [8]
active: growth inhibition [1] 97% | growth inhibition [4] 96%

CC(CCON1C(N)=NC(N)=NC1(C)C)c1ccc(Cl)cc1 (stereo not given)
inactive: inhibition [3] -5% | outcome [5] | outcome [6] | outcome [7] | outcome [8]
active: growth inhibition [1] 97% | inhibition [2] 64% | growth inhibition [4] 93%

CN1CCCC1CNS(=O)(=O)c1ccc(C(=O)NCC2CC2)cc1 (stereo not given)
active: growth inhibition [4] 91%
inactive: growth inhibition [1] -7% | inhibition [2] 17% | inhibition [3] -1% | outcome [5] | outcome [6] | outcome [7] | outcome [8]

O=C(NCc1ccc(F)cc1)Nc1cccc(-c2ccc(-c3nc4ccc(F)cc4[nH]3)cc2)c1
inactive: inhibition [2] 7% | inhibition [3] -3% | outcome [5] | outcome [6] | outcome [7] | outcome [8]
active: growth inhibition [1] 96% | growth inhibition [4] 101%

COc1ccc(-c2ccnc(-c3cccc(-c4ccccn4)n3)c2)cc1
inactive: inhibition [2] 44% | inhibition [3] -1% | outcome [5] | outcome [6] | outcome [7] | outcome [8]
active: growth inhibition [1] 84% | growth inhibition [4] 97%

Fc1ccc(CNc2ccc3ncc(-c4cccnc4)n3n2)cc1
active: growth inhibition [4] 87%
inactive: growth inhibition [1] 7% | inhibition [2] 7% | inhibition [3] -2% | outcome [5] | outcome [6] | outcome [7] | outcome [8]
